# Screening data deposited in PubChem by National Center for Advancing Translational Sciences (NCATS).
# Shown are actives, neighbours in structure and some others; about 2.7% of the full set was active somewhere.
# A549 tox: counter-screen for Nrf2 inhibitors: cytotoxicity in A549 cells; 0.16% of 390,000 active; Potency, µM (titrated, usually from 46 µM), without a hit: at the top dose activity change, negative = cytotoxicity, hits mostly inhibitors; AID 504648; A549 ARE-Fluc cells, CellTiter-Fluor viability, 18-24 h; also: potency is read from the fitted curve at half-maximal effect; % is scaled to controls: 0 for no effect and ±100 for the full control effect
#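 A549 ARE_Fluc cells in 5% FBS OPTI-MEM were exposed to compounds in concentration-response for 18-24 h at 37 deg C. Viability was read by CellTiter-Fluor fluorescence (Ex 405/Em 525) after 30 min, before the luciferase read.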
# Nrf2 activator: activates Nrf2 signaling; AREc32 ARE-luciferase reporter (MCF7-derived line), luminescence, 24 h; Potency, µM (top dose mostly 46.1 µM), for the others: at the highest dose activation, actives largely listed as activators; 0.31% of 410,000 active; also: potency is read from the fitted curve at half-maximal effect; % of control where 0% means no effect; nearly all actives have a fitted effect of over 65% in size
#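 ARE-driven firefly luciferase activity in AREc32 cells measured after a 24 hr compound exposure at 37 deg C, using Steady-Glo reagent and a 30 min room-temperature hold.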
# Nrf2 block: blocks Nrf2 signaling; 2.1% of 360,000 active; Potency, µM (highest dose often 46 µM), for inactives: at the highest dose activity change, negative = inhibition, hits mostly inhibitors; A549 ARE-Fluc reporter, luciferase luminescence, 18-24 h; AID 504444; also: potency is read from the fitted curve at half-maximal effect; % is scaled to controls: 0 for no effect and ±100 for the full control effect; nearly all actives have a fitted effect of over 60% in size
#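 In this cell-based qHTS, ARE-driven firefly luciferase in A549 cells reports Nrf2 activity; the luminescent signal after BugLite lysis is the measured value, with a prior CellTiter-Fluor read for cell health.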
# ERG-DNA inh: ERG Ets/DNA interaction inhibition. AID 624246. fluorescence polarization, His-ERG Ets domain / labelled DNA. Potency, µM (highest dose often 76.9 µM), inactives show top-dose FP activity, negative = inhibition, most hits filed as inhibitors. 0.028% of 370,000 active; active = well fitted inhibition curve with a large enough effect in the polarisation, with a control signal flat; inconclusive = small, poorly fitted or top-dose-only effect, or effect the other way, or a change in a side signal; inactive = no such curve, though single readings can be large or run the other way; the % refers to the polarisation;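 also: polarization taken with two DNA probes labelled with fluorescein and Texas red; potency is read from the fitted curve at half-maximal effect; % of control where 0% means no effect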
#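 His-tagged ERG Ets domain (1 uM in the protein solution; 300mM KCl, 50mM Tris-HCl, 1mM EDTA, 1mM DTT, pH 7.5) received compound, then a probe mix of 5 nM fluorescein-DNA and 100nM Texas-615-DNA. Fluorescence polarization was read for both dyes.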
# LDHA inh: blocks human lactate dehydrogenase A; P00338; purified LDHA, NADH/diaphorase-resazurin fluorescence; active compounds read low; activity change, % (values are at about 110 or 230 µM); 0.15% of 480,000 active; AID 1347041; in the data active = activity change below about -30%; inconclusive = mostly about -25% to -30%;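 also: plate controls were DMSO wells for no effect and wells without enzyme for full effect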
#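 Resorufin fluorescence (ex540/em590), read at 0 and 20 min after diaphorase/resazurin addition, reports the NADH left after a 5 min room-temperature reaction of 2 nM human LDH5 with 0.06 mM NADH and 0.2 mM pyruvate.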
# 12-LOX inh: ALOX12 (human) lipoxygenase inhibition | P18054 | purified 12hLO, xylenol orange hydroperoxide absorbance | Potency, µM (top dose mostly 108 µM), for inactives: at the top dose activity change, negative = inhibition, most hits filed as inhibitors | 1.1% of 580,000 active | AID 1671190; also: potency is read from the fitted curve at half-maximal effect; % is scaled to controls: 0 for no effect and ±100 for the full control effect
# Target sequence (P18054 whole entry, looked up): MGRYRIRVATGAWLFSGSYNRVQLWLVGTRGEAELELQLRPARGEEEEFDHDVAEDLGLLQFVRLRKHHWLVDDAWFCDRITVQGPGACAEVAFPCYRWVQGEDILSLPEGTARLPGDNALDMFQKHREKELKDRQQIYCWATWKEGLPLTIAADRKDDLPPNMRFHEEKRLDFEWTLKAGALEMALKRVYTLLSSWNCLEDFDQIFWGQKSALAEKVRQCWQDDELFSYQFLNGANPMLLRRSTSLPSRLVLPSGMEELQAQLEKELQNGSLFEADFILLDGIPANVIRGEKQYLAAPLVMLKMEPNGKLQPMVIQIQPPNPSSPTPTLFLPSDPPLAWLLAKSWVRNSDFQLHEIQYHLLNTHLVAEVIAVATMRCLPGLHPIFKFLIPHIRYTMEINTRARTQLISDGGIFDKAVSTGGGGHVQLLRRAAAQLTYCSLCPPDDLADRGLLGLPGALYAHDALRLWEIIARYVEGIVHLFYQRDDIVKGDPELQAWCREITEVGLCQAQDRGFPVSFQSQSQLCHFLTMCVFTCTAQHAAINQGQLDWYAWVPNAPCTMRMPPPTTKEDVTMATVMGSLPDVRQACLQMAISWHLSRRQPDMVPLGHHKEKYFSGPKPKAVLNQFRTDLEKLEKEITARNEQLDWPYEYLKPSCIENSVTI
#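 Purified human 12hLO (150 nM final) in 25 mM Hepes, 0.01% Triton X-100, pH 7.0 was preincubated 15 min at room temperature with compound. Then 40 uM arachidonic acid was added, 30 min. Hydroperoxide was read by Fe-XO absorbance ratio 573/405 nm.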
# Active calls of the source: *; ? = inconclusive; · = not tested or not shown; [ ] = remark or other dose. Unless noted, calls follow the shape of the dose curve; as a rule, active = well fitted curve in the direction sought with a large enough effect; inconclusive = small, poorly fitted or top-dose-only effect, or another doubt; inactive = no such curve, though single readings can be large; an effect the other way counts as inactive or inconclusive.
SMILES,A549 tox,Nrf2 activator,Nrf2 block,ERG-DNA inh,LDHA inh,12-LOX inh
Cn1c(=O)n(/N=C/c2ccccc2)c2ccccc21,10.7%,11.2µM*,3.5%,5.6%,-4.0,19.6%
COc1ccc2c(C)c(CC(=O)NC3CCS(=O)(=O)C3)c(=O)oc2c1 (configuration not stated),·,·,·,·,1.1,9.8%
COc1ccc(-c2ccc(-c3nc(CC(C)C)no3)cn2)c2cccnc12,·,·,·,·,·,108.6%
Cc1nc(NCCN(C)C)c(C#N)c2c1CCCC2,·,·,·,·,-1.4,?
O=c1cc(-c2cccc(Br)c2)oc2cccc(O)c12,-1.3%,2µM*,22.7%,-1.3%,-2.7,-15.0%
N#Cc1ccc(NCCCNc2ccc(C#N)cn2)nc1,·,·,·,·,0.5,29.7%
CCn1nc(C(=O)Nc2cccc3ccccc23)c(Cl)c1Cl,8.7%,7.08µM*,10.5%,3.6%,6.7,0.0%
CC(C)(C)C(=O)Nc1nnc(Cc2ccccc2F)s1,·,·,·,·,-0.9,-10.8%
O=C(c1ccc(-n2cncn2)cc1)N1CCCC1c1nc2ccccc2[nH]1 (configuration not stated),·,·,·,·,2.6,?
COC(=O)C1=C(CCc2ccccc2)NC(=O)NC1c1ccc(Cl)cc1 (configuration not stated),-16.4%,6.3%,?,17.3%,0.4,35.5µM*
Cc1csc(NC(=S)NC(=O)c2ccccc2)n1,-1.5%,6.31µM*,?,0.9%,-16.3,-27.1%
O=C1c2ccccc2NC(c2ccc(-c3cccc(F)c3)o2)N1O (configuration not stated),-6.2%,0.8%,6.0%,·,0.6,35.5µM*
O=C(NC1CCCCC1)C(c1ccccc1)N(C(=O)c1cnccn1)c1cccs1 (configuration not stated),·,·,·,·,16.2,24.4%
O=C(NC1CCCc2c1[nH]c1ccccc21)c1n[nH]c2c1CCCC2 (configuration not stated),·,·,·,·,·,22.4µM*
CCOC(=O)NC(=O)/C(C#N)=N\Nc1cccc(Cl)c1,-18.0%,1.7%,?,-15.4%,-17.0,0.398µM*
CCc1ccc2c(COC(=O)c3cc(S(=O)(=O)N(C)C)ccc3NCCO)cc(=O)oc2c1,·,·,·,·,4.9,-56.6%
Cn1c(CSCc2ccccc2Cl)n[nH]c1=S,1.6%,-0.1%,?,2.5%,-1.3,?
O=C(COC(=O)c1cccs1)Nc1nc(-c2ccccc2)cs1,1.7%,1.6%,20.0%,10.3%,-3.2,-22.1%
COc1ccc(-c2cc(C3CCN(c4cc(Cl)nc(N)n4)CC3)[nH]n2)cc1,?,-0.4%,13µM*,-4.2%,-2.5,13.1%
CC(C)(C)c1ccc(C(=O)N/C(=C\c2ccco2)C(=O)Nc2ccccc2C(=O)O)cc1,1.2%,2.7%,2.9%,17.5%,0.7,31.6µM*
FC(F)(F)c1ccccc1C(c1ccccc1)N1CCNCC1 (configuration not stated),·,·,·,·,-3.0,?
Brc1ccc(-c2cn3c4ccccc4nc3n2CCCN2CCCC2)cc1,·,·,·,·,-2.6,10µM*
COc1ccc(C=C2SC(=S)NC2=O)c(OC)c1OC,14.6µM*,22.0%,?,27.5%,-21.4,?
Cc1cc(NC(=O)c2ccccc2)c(Cl)cc1N,0.9%,-3.0%,8.2µM*,-16.9%,-1.5,0.4%
COc1cccc(CNCc2cccc3[nH]ccc23)c1,·,·,·,·,-16.6,?
SMILES,A549 tox,Nrf2 activator,Nrf2 block,ERG-DNA inh,LDHA inh,12-LOX inh
CC(C)CN1C(=O)C(=O)N(Cc2ncc(-c3ccc(Cl)cc3)o2)C1=O,·,·,·,·,-0.6,2.7%
Cc1ccc2c(=O)cc(C(=O)N3CCC(Cc4ccccc4)CC3)oc2c1C,·,·,·,·,11.4,?
CC(=O)N1c2ccc(S(=O)(=O)N3CCOCC3)cc2CC1C (configuration not stated),0.1%,-0.6%,12.1%,12.4%,-1.6,1.3%
O=C(NNC(=S)Nc1ccc(F)cc1)Nc1ccccc1,·,·,·,·,4.1,-1.8%
Cc1ccc(-n2[nH]c3c4c(ccc3c2=O)C(=O)c2ccccc2C4=O)cc1,3.7%,1.0%,3.1%,6.7%,2.5,19.1%
CCOc1ccc2[nH]c3c(N4CCN(C(=O)c5ccco5)CC4)ncnc3c2c1,1.0%,5.2%,?,3.4%,6.3,10.7%
CCCNC(=S)Nc1cccc(F)c1,·,·,·,·,-6.1,?
CC(C)CNc1ncnc2oc(-c3ccco3)c(-c3ccco3)c12,-13.8%,·,16.4µM*,·,6.8,·
C/C(=C\c1cccc2c1sc1ccccc12)C1Nc2cccc3cccc(c23)N1,·,·,·,·,3.8,·
COc1ccc(N=C2NC(=O)/C(=C\C=C\c3ccco3)S2)cc1,-16.8%,12.6µM*,3.8%,-0.8%,-4.9,?
C/C(=N/NC(=O)C1CC1c1ccccc1)c1ccc(CC(C)C)cc1 (configuration not stated),·,·,·,·,7.3,?
NNc1ccccc1Br,·,·,·,·,1.2,8.91µM*
COc1ccccc1-c1ccc([C@@H]2C[C@H]3[C@H](CON3C)CN2C(=O)c2ccco2)cc1,·,0.5%,·,·,-32.2*,-3.3%
CCOCc1nnc(NC(=O)c2cc(Cl)ccc2OC)s1,-10.8%,?,-15.5%,-2.2%,-4.6,?
COc1ccc(CCc2nc3nccc(-c4ccc(OC)c(OC)c4)n3n2)cc1,·,·,·,·,·,56.1%
CCN(CC)c1ccc(NS(=O)(=O)c2ccc(C3CCCCC3)cc2)cc1C(=O)O,·,·,·,·,10.7,?
O=C1c2ccccc2NC(c2ccc(-c3ccccc3F)o2)N1O (configuration not stated),-0.6%,1.0%,17.0%,·,0.2,?
CN1C2=CC=CC=CC2=[N+](C)C12C=CC(=[N+]([O-])[O-])C=C2[N+](=O)[O-] (configuration not stated),18.4µM*,2.5%,23.1µM*,-2.8%,27.1,-8.2%
O=C(c1ccncc1)N(c1ccc(N2CCOCC2)cc1)C(c1ccccc1)c1nc2ccccc2[nH]1 (configuration not stated),·,13.1%,·,·,12.5,11.2µM*
CCC(C)c1ccc(S(=O)(=O)N2CCN(CC(O)CN3CCOCC3)CC2)cc1 (configuration not stated),-1.6%,-0.6%,11.6%,4.8%,-32.7*,-17.3%
COC(=O)c1ccc(COC(=O)c2cc3c(s2)CCCCC3)o1,·,·,·,·,8.6,-27.3%
COc1ccc(/C=C(/C#N)C(=O)Nc2ccccc2C(=O)O)cc1OC,·,·,·,·,6.7,1.4%
